PTPN22 inh 2 = blocks human PTPN22 phosphatase activity | Q9Y2R2 | inhibition, % at 2 µM | hit rate 0.21% among 96,000 | AID 640 | recombinant LYP catalytic domain, DiFMUP fluorescence;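 active = inhibition at 2 µM at or above a set limit, the screen mean plus 3 SD, cut at about 24% in these data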;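 note: 0% = DMSO with enzyme and 100% = enzyme fully blocked by orthovanadate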
PLK1 inh = inhibitors of human PLK1 kinase. P53350. recombinant PLK1 kinase, TR-FRET peptide phosphorylation. inhibition, % at 10 µM. hit rate 0.53% among 97,000. AID 619;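 active = inhibition of 50% or more in the single-concentration screen; inactive = inhibition below 50%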;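 note: 0% = DMSO max control and 100% = H-89 dihydrochloride min control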
Target sequence (P53350 whole entry, looked up): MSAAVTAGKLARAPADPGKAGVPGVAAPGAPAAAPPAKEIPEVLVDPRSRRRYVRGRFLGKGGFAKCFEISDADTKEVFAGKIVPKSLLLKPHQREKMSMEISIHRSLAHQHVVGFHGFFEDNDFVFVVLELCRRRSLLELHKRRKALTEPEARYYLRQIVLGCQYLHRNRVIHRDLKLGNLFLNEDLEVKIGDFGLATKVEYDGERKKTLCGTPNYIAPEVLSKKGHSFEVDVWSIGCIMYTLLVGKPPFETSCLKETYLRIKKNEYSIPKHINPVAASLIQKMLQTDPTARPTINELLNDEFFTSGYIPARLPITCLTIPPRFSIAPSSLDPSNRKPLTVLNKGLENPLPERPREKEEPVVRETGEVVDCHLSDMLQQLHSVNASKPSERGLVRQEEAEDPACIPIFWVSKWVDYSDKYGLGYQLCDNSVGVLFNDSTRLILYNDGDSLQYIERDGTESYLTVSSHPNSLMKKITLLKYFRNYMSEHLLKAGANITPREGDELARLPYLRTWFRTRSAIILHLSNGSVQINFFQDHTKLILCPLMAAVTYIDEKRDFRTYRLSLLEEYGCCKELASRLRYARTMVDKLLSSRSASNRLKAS
Plk1 PBD FP = Plk1 (human) PBD binding inhibition; Plk1 PBD phosphopeptide binding, fluorescence polarization; inhibition, %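 (tested at about 20 µM)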; P53350; AID 693; hit rate 0.13% among 97,000; in the data active = inhibition above about 34%, passing the limit was not always enough
LYP act = activators of human LYP (PTPN22) phosphatase; Q9Y2R2; recombinant LYP, DiFMUP fluorescence; 0 = plate median, 100 = signal doubled; activation, % at 2 µM; hit rate 0.11% among 96,000; AID 697;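 active = activation at 2 µM above a set limit, the mean plus 5 SD, cut at about 37% in these data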
PLK1 inh conf = PLK1 (human) kinase inhibition, confirmed | shares compounds with PLK1 inh | recombinant PLK1 kinase, TR-FRET peptide phosphorylation | inhibition, % at 10 µM | hit rate 20% among 210 | AID 744;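 active = inhibition at or above 50% in each of two repeat confirmation tests; inconclusive = one repeat below 50% inhibition, the other above; inactive = both repeats at or below 50% inhibition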;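 note: 0% = DMSO max control and 100% = H-89 kinase-blocked min control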
Plk1 interf = Plk1 assay compound interference counter-screen hit; shares compounds with PLK1 inh; Plk1 TR-FRET assay interference, compound added post-reaction; inhibition (interference), % at 10 µM; 210 tested, under 10 active; AID 756;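 active = both duplicate runs show 50% or greater inhibition; inconclusive = only one duplicate run shows over 50% inhibition; inactive = both runs show under 50% inhibition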;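 note: 0% = DMSO max control and 100% = H-89 min control inhibited reaction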
PBD redox DR = generates H2O2 by redox cycling, flagging false Plk1 PBD hits. shares compounds with Plk1 PBD FP. redox cycling H2O2 generation, DTT, counter-screen. EC50, µM. 120 tested, under 10 active; call rule not given here
* marks the source's active call; other numbers are inactive results; u = inconclusive; x = no result shown. Compounds with a hit are over-represented: about 0.93% of the library has one in this group of screens.

SMILES	PTPN22 inh 2	PLK1 inh	Plk1 PBD FP	LYP act	PBD redox DR	others
O=C(c1cc2ccccn2n1)N1CCN(Cc2ccccc2)CC1	0	54*	-7	-1	x
C=CCOc1cccc(C2C(C(=O)c3ccco3)=C(O)C(=O)N2CCN(CC)CC)c1 (centres undefined)	-6	52*	-1	4	x
CC(C)Nc1nnc(SCC(=O)c2c(N)n(Cc3ccccc3)c(=O)n(C)c2=O)s1	13	0	45*	-9	>50
Cc1c(C(=O)OC(C)C)sc2nc[nH]c(=O)c12	-3	77*	7	5	x	PLK1 inh conf=69*;Plk1 interf=-50
CC(C)N(Cc1cc2ccccc2[nH]c1=O)C(=O)c1cccnc1	-10	-9	35*	7	>50
O=C(Nc1cc2c(oc1=O)CCCC2=O)c1ccc(Cl)cc1	-8	-11	-23	4	x
Cc1ccccc1C(=O)NNC(=S)NC(=O)c1ccc(Cl)cc1Cl	2	-6	13	-6	x
CCOC(=O)c1c(NC(=O)CSc2nnnn2CC)sc(C)c1C	-4	-6	4	2	x
CCn1c(SCC(N)=O)nnc1-c1ccc(S(=O)(=O)N2CCN(C)CC2)cc1	-6	-11	44*	2	>50
COc1ccc(-n2nnnc2SCC(=O)c2ccc(O)c(O)c2)cc1	35*	2	6	-38	x
COc1nc(C)nc(NC(=O)NS(=O)(=O)c2ccc(C)cc2)n1	-2	-5	-4	3	x
OCC(CO)(CO)N=Cc1cc(Br)ccc1O	-13	-7	47*	11	>50
O=C1Nc2ccc([N+](=O)[O-])cc2C1(O)N1CCCCC1 (centres undefined)	11	-14	57*	-8	>50
CCOC(=O)C1=C(CSc2nc(CC)c(C)cc2C#N)OC(N)=C(C#N)C1c1ccccc1 (centres undefined)	-2	-8	21	2	x
O=C(Nc1ccc2c(c1)OCCO2)C1CCN(S(=O)(=O)c2cccc3nsnc23)CC1	-5	0	-16	3	x
CCN(CC)C(=O)CSc1ncnc2c(-c3cccs3)nsc12	6	-11	-13	-5	x
CCCCC(=O)NC1(C(F)(F)F)C(=O)N(CC(C)C)C2=C1C(=O)CC(C)(C)C2 (centres undefined)	0	-9	15	2	x
N#C/C(=N\Nc1c(Cl)cccc1Cl)C(=O)NN	-3	79*	2	2	x	PLK1 inh conf=77*;Plk1 interf=-58
COc1ccccc1NC(=O)N1CCN(c2ccccn2)CC1	x	62*	6	x	x
Cc1nc2ccc(NC(=O)c3cccs3)cc2c(=O)n1Cc1ccc(Cl)cc1	10	123*	-18	-5	x	PLK1 inh conf=-1;Plk1 interf=-49
COC(=O)c1sc2nc[nH]c(=O)c2c1C	-1	74*	12	-1	x	PLK1 inh conf=71*;Plk1 interf=-49
Cc1nn(C)c(C)c1NC(=O)CN1CCC(O)(c2ccc3c(c2)OCO3)CC1	-1	-6	-8	-1	x
Cc1cccc(C)c1NC1=NC(=S)N(c2ccccc2)C12CCOC(C)(C)C2 (centres undefined)	13	-3	111*	-13	>50
O=C(NCc1ccco1)c1cccn2c(=O)c3cc4ccccc4cc3nc12	15	0	0	-13	x
O=C(O)C1CCCCC1C(=O)Nc1ccc2c(c1)OCCO2 (centres undefined)	3	-8	52*	-5	>50
SMILES	PTPN22 inh 2	PLK1 inh	Plk1 PBD FP	LYP act	PBD redox DR	others
O=C1C(C2=C(O)c3ccccc3C2=O)=Nc2ccccc21	-14	23	66*	12	29*
COC(=O)c1cc(NC(=O)c2ccccc2)c(=O)oc1C/C=N\OCc1ccc(Cl)cc1Cl	8	-4	-8	-7	x
CC1CN(C2CC(C)(C)NC(C)(C)C2)CCC1=O (centres undefined)	6	0	53*	-5	>50
CC(C)Cc1nc2n[nH]c(N)c2c2c1COC(C)(C)C2	6	75*	-35	-3	x	PLK1 inh conf=u;Plk1 interf=-54
O=C(NC(O)C(=O)c1cccs1)c1cccnc1 (centres undefined)	18	0	19	-17	x
O=C(Nc1cccn(Cc2c(Cl)cccc2Cl)c1=O)c1ccc(Cl)cc1Cl	5	-2	14	-2	x
C=C(C)n1c(=O)[nH]c2ccccc21	-6	-10	-12	5	x
Cn1cc(SCC(=O)Nc2ccc3c(c2)OCCO3)c2ccccc21	0	4	44*	-2	>50
Cc1cccc(Cn2c(N3CCCCC3C)nc3c2c(=O)[nH]c(=O)n3C)c1 (centres undefined)	x	83*	-24	x	x	PLK1 inh conf=5;Plk1 interf=-50
O=c1[nH]cc(COCc2ccccc2)c(=O)[nH]1	-6	-7	46*	6	>50
Cc1cccc(NC(=O)CN2NS(=O)(=O)c3ccccc3C2=O)c1	-11	-5	-18	9	x
CN(CCOc1ccccc1)S(=O)(=O)c1ccc2oc3ccccc3c2c1	0	-5	-10	4	x
O=C(NC(NC(=S)Nc1ccc(Cl)cc1Cl)C(Cl)(Cl)Cl)c1cccc([N+](=O)[O-])c1 (centres undefined)	1	-2	56*	3	>50
Cc1ccc(N(CC(=O)NC2CCCC2)C(=O)CCCC(=O)Nc2ccccn2)cc1C	-1	58*	-5	-1	x
COc1cccc(NC(=O)C(=O)N/N=C/c2cc(C)n(-c3ccc(Cl)c(Cl)c3)c2C)c1	-2	-13	-17	2	x
Cc1ccc(S(=O)(=O)CCc2nc3ccccc3s2)cc1C	-3	-3	19	4	x
COc1cc(OC)cc(C(=O)NCCCN2CCOCC2)c1	1	-9	53*	0	>50
CSCCC(C(=O)Nc1ccc2c(c1)OCO2)N1C(=O)c2ccccc2C1=O (centres undefined)	-12	-9	12	10	x
Cc1cc(NC(=O)c2nn3cccnc3c2Cl)no1	-4	0	-19	7	x
N#C/C(=N\Nc1ccccc1Cl)C(=O)c1ccccc1	-2	-8	-10	6	x
CCCSc1nc(N2CCOCC2)c2c(c1C#N)CCCC2	2	-14	51*	-3	>50
CCCCNC(=O)CS(=O)Cc1nc(-c2cccc(C)c2)oc1C (centres undefined)	2	-5	-16	-3	x
CCOC(=O)CCSc1nc(C)cc(C(F)(F)F)c1C#N	-10	-4	-27	10	x
CC(=O)N(/N=C1\Sc2ccccc2C1=O)c1cccc(C)c1	8	-11	77*	-6	>50
Nc1cc(-c2ccc(Br)cc2)nn1S(=O)(=O)c1cccc2nsnc12	-9	-2	47*	6	>50
O=C(N/N=C/c1cccc(Cl)c1Cl)Nc1ccccc1	8	-10	-10	-8	x

Source: PubChem BioAssay
